Assay outcomes: PubChem BioAssay, National Center for Advancing Translational Sciences (NCATS)
HP1b binding inh: HP1-beta chromodomain-methylated histone interaction inhibition. Potency, µM (doses to about 114 µM), for the others: at the top dose activity change, negative = inhibition, actives largely listed as inhibitors. actives 0.56% (n = 390,000). AlphaScreen HP1-beta / biotin-H3K9me3 peptide binding; further: potency means the concentration at half of the fitted maximal effect; nearly all actives have a fitted effect of over 70% in size
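HP1-beta protein (50 nM final) preincubated 30 min at room temperature with biotinylated H3(1-18)K9me3 peptide (50 nM) in PBS pH 7.4, 0.01% Tween-20, then compound added for 30 min. AlphaScreen streptavidin donor/nickel chelate acceptor beads (10 ug/mL final), 30 min dark, luminescence read.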
CtBP-E1A blk: blocks the CtBP interaction with E1A. AlphaScreen GST-E1A/His-CtBP binding, 1536-well; hits give low values. activity change, % (test concentration not listed). actives 0.49% (n = 340,000); in the data active means activity change below about -65%; inconclusive means mostly about -30% to -63%; further: on the % scale 0 is the no-effect control and ±100 the full control effect
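AlphaScreen with 125 nM GST-E1A and 125 nM His-CtBP (5X stocks) in Tris pH 8.0, 300 mM NaCl, BSA, Tween 20, TCEP. Compounds preincubated 2 h at 37 deg C, then glutathione donor/nickel acceptor beads added for 1 h at 37 deg C in dark.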
BAZ2B block: inhibitors of human BAZ2B bromodomain. Q9UIF8. AlphaScreen BAZ2B-H3K14Ac peptide displacement. Potency, µM (top dose mostly 114 µM), without a hit: at the top dose activity change, negative = inhibition, usual class: inhibitors. actives 4.4% (n = 360,000). AID 504333; further: potency means the concentration at half of the fitted maximal effect; on the % scale 0 is the no-effect control and ±100 the full control effect; nearly all actives have a fitted effect of over 60% in size
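Inhibition is scored as reduced AlphaScreen emission. The BAZ2B/b-H3(5-23)K14Ac complex (50 nM each) in PBS pH 7.4, 0.01% Tween-20 meets compound (up to 110 uM) for 30 min at RT before bead addition.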
Six1-Eya2 inh: Six1/Eya2 interaction inhibition; Q15475+O00167; AlphaScreen GST-Six1/His-Eya2 binding, biochemical; hits give low values; activity change, % (concentration not given with the values); actives 0.56% (n = 360,000); AID 651725; in the data active means activity change below about -65%; inconclusive means mostly about -30% to -63%; further: on the % scale 0 is the no-effect control and ±100 the full control effect
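AlphaScreen with GST-Six1 and His-Eya2 (5X mix: 250 nM and 500 nM), glutathione donor and nickel acceptor beads; buffer 50 mM Tris pH 8.0, 300 mM NaCl, 1 mM TCEP; 1 h at 37 C in the dark.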
G9a inh: G9a (human) methyltransferase inhibition | Q96KQ7 | G9a H3K9 monomethylation, AlphaScreen, 2 h | Potency, µM (highest dose often 102 µM), without a hit: top-dose activity, negative = inhibition, usual class: inhibitors | actives 8.8% (n = 350,000); further: potency means the concentration at half of the fitted maximal effect; on the % scale 0 is the no-effect control and ±100 the full control effect; nearly all actives have a fitted effect of over 75% in size
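Signal arises when biotinylated H3K9 peptide, once monomethylated, bridges streptavidin donor and antibody-captured acceptor beads. Enzyme at 20 nM was preincubated 15 min with test compounds; peptide 500 nM and SAM 20 uM then reacted for 2 h.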
JMJD2A Tudor: JMJD2A Tudor domain (human) inhibition; O75164; AlphaScreen JMJD2A-Tudor / H3K4me3 peptide binding; actives 4.4% (n = 390,000); Potency, µM (top dose mostly 114 µM), for the others: top-dose activity change, negative = inhibition, actives largely listed as inhibitors; AID 504339; further: potency means the concentration at half of the fitted maximal effect; on the % scale 0 is the no-effect control and ±100 the full control effect; nearly all actives have a fitted effect of over 50% in size
* = called active by the depositor; ? = inconclusive; nt = no result shown; ! = not active in a repeat; [ ] = remark or other dose. An excerpt weighted towards active compounds, which were near 10% of everything screened. Unless noted, the call rests on the fitted dose curve; in most records, active means well fitted inhibition curve with a large enough effect; inconclusive means small, poorly fitted or top-dose-only effect; inactive means no such curve, though single readings can be large or run the other way.

SMILES	HP1b binding inh	CtBP-E1A blk	BAZ2B block	Six1-Eya2 inh	G9a inh	JMJD2A Tudor
S=C(Nc1ccc(Cl)cc1)c1nc2ccccc2[nH]1	?	?	45µM*	-73*	16%[59 µM]	?
CCOc1cc(CN2CCCC(N3CCc4ccccc4C3)C2)ccc1O (stereo not drawn)	33%	6	-6%	0	nt	-14%
COc1cccc(CNC(=O)CN2C(=O)N(c3c(C)cccc3C)S(=O)(=O)c3ccccc32)c1OC	23%	nt	-8%	nt	5%[59 µM]	-12%
Cn1nnnc1Sc1ncnc2scc(-c3ccccc3Cl)c12	32%	nt	-4%	nt	10%[0.501 µM]	-21%
O=C(CSc1ncn[nH]1)Nc1ccc2c(c1)OCCO2	21%	7	4%	0	16%	13%
Cc1ccc(S(=O)(=O)N/N=C\c2ccc([N+](=O)[O-])o2)cc1	4%	-16	-5%	-3	3.5µM*	-25%
CCN(CC)CCCN1C(=O)C(=O)/C(=C(/O)c2ccc(OC)cc2)C1c1ccco1 (stereo not drawn)	13%	2	nt	0	nt	10%
O=C(NCc1cccnc1)c1cc(C2CCCCN2S(=O)(=O)Cc2ccccc2)on1 (stereo not drawn)	nt	1	nt	7	nt	nt
CCCCN(C)CCNC(=O)c1c2c(nc3ccccc13)C(=O)N(C1CCCCC1)C2	1%	nt	-12%	nt	5%[59 µM]	-11%
CCn1c(-c2csc3ccccc23)n[nH]c1=S	-19%	2	-28%	9	2.2µM*	13µM*
C=CCOC(=O)C1=C(C)NC(SCC(=O)N(CC)CC)=C(C#N)C1c1ccco1 (stereo not drawn)	22%	7	-1%	0	?	3%
CCN(C(=O)c1cc2c(s1)-c1c(C)cccc1OC2)c1cc(C)ccc1C	130%	nt	53%	nt	88%[59 µM]	91%
COc1ccc(C2=NN(C(=O)c3ccccc3)C(c3ccc(OC)c(OC)c3)C2)c(O)c1 (stereo not drawn)	-7%	-8	-26%	-14	71µM*	-33%
CC1Cc2ccccc2N1Cc1ccc([N+](=O)[O-])cc1 (stereo not drawn)	32µM*	?	35µM*	?	40µM*	45µM*
Cc1ccccc1NC(=O)CSc1nnc(CNC(=O)c2ccco2)n1C	39%	8	6%	0	-2%	-2%
CCN(CC)CCNc1ccc(CO)c2sc3ccccc3c(=O)c12	-9%	?	?	-7	?	?
C/C(CC(C)C)=N\NS(=O)(=O)c1ccc(C)c([N+](=O)[O-])c1	-12%	-7	12%	-7	32µM*	?
COc1ccc(-c2noc3c2-c2nc(-c4ccccc4Cl)sc2CC3)cc1	?	6	nt	0	nt	-6%
COc1ccccc1-n1cnc2c(c1=O)c1nc3ccccc3nc1n2-c1ccc(C)c(C)c1	39%	nt	56µM*	6	-10%[59 µM]	-30%
COC(=O)Oc1nsnc1N1CCOCC1	?	8	-5%	4	2.8µM*	89µM*
CC(=O)/C(=N/Nc1cccc(Cl)c1)Sc1nnc(C(O)c2ccccc2)n1-c1ccccc1 (stereo not drawn)	35%	nt	-38%	1	?	-17%
CCOC(=O)c1c(NC(=O)c2cc(-c3ccc(O)cc3)on2)sc(C(C)=O)c1C	26%	2	-9%	-4	22µM*	-24%
Cc1c(Cl)cnc(NC(=O)COC(=O)c2cccs2)c1Cl	49%	4	22%	1	23%[12.7 µM]	-7%
N#Cc1c(Nc2ccccc2)sc(C(=O)C2CC2)c1N	42%	2	13%	3	79µM*	1%
COc1ccc2[nH]cc(CCNC(C)=O)c2c1	11%	6	nt	2	0%[59 µM]	-19%
SMILES	HP1b binding inh	CtBP-E1A blk	BAZ2B block	Six1-Eya2 inh	G9a inh	JMJD2A Tudor
CC(OCC(O)CNCC1COc2ccccc2O1)c1ccc(Cl)cc1 (stereo not drawn)	?	1	79µM*	5	10µM*	2.2µM*
CN(C)c1ccc(NC(=O)Cn2cc(S(=O)(=O)Cc3cccc(Cl)c3)c3ccccc32)cc1	-1%	nt	-24%	nt	?	-34%
Cc1ccc(-c2onc(C)c2C)cc1S(=O)(=O)NCc1cccs1	89%	nt	-14%	nt	20%[59 µM]	-8%
CN(C)c1ccc(/C=C/C(=O)c2cccnc2)cc1	74%	0	5%	-3	11%	32%
Cc1cc(Cl)c(OCCCNCc2ccccc2)c(Br)c1	-20%	5	?	1	11µM*	?
CC(=O)N=Cc1c(C)c(C#N)c(=O)n(C)c1O	34%	nt	-31%	-1	45µM*	-15%
COCCn1c(C)cc(/C=C2\NC(=S)N(C)C2=O)c1C	?	nt	50µM*	-14	10µM*	-51%
COc1ccccc1N(CC(=O)NCCSc1ccc(Cl)cc1)S(C)(=O)=O	17%	3	5%	-5	-2%	-4%
CCCCN1C(=O)CC(Sc2ncccc2C(=O)O)C1=O (stereo not drawn)	44%	0	-21%	3	-7%	1%
COC(=O)CSc1ccc2nnc(-c3ccc(F)cc3)n2n1	23%	-11	-2%	-8	79µM*	7%
CCN(CC)CCCOc1ccc(Cl)c(Cl)c1	-49%	-14	?	13	10µM*	0.89µM*
CCC1C/C(=C\c2cc(OC)c(OC)cc2OC)C(=O)/C(=C/c2cc(OC)c(OC)cc2OC)C1 (stereo not drawn)	?	-27	10µM*	?	25µM*	18µM*
Brc1ccc2c(c1)C(c1ccc(N3CCOCC3)cc1)=NNC(c1cccs1)=N2	-33%	-11	?	-17	?	-36%
CCOc1ccc(C(=O)CC(=O)C(=O)NCCc2ccc(OC)c(OC)c2)cc1	-4%	-7	-33%	0	-10%[59 µM]	-26%
CN1CCN(C(=S)c2ccc(-c3cccc([N+](=O)[O-])c3)o2)CC1	-29%	-22	?	-28	40µM*	50µM*
Brc1ccc2nc(-c3cccs3)c(NCC3CCCO3)n2c1 (stereo not drawn)	18%	1	50µM*	-11	nt	-24%
